Where “and” joins values, the source holds several entries; their conditions need not be identical. Equal entries are not always repeated. The panel holds about 83,000 compounds, 20% with a hit somewhere; the sample as a whole holds those more often.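 Cells were grown in 96-well plates and exposed to the test compound at a single concentration for 48 hours; results are reported as percent growth, with values below 10 considered active.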 Calls of active or inactive are those of the source. Where a SMILES comes first, the peptide text is derived from it. The star is where a group is joined. Trt = c1ccc(C(c2ccccc2)(c2ccccc2)*)cc1; Cbz = O=C(OCc1ccccc1)*
What was measured:
Assay in all cases: NCI-60 one-dose screen, 48 h (100 = growth as untreated, 0 = no growth, -100 = all killed)
NCI-H23 lung = settings: 10 µM unless noted
NCI-H226 lung = test system: NCI-H226 lung
NCI-H322M lung = test system: NCI-H322M lung
HOP-62 NSCLC = test system: HOP-62 NSCLC
NCI-H460 lung = test system: NCI-H460 lung
HOP-92 NSCLC = test system: HOP-92 NSCLC
NCI-H522 lung = test system: NCI-H522 lung
A549/ATCC NSCLC = test system: A549/ATCC NSCLC
786-0 renal = test system: 786-0 renal
COLO 205 colon = test system: COLO 205 colon

## COc1ccccc1/C=C\C(=O)c1ccccc1
NCI-H23 lung
  growth: 79.8% (inactive)
NCI-H226 lung; 10 µM unless noted
  growth: 85.8% (inactive)
NCI-H322M lung; 10 µM unless noted
  growth: 95% (inactive)
HOP-62 NSCLC; 10 µM unless noted
  growth: 85.9% (inactive)
NCI-H460 lung; 10 µM unless noted
  growth: 59.5% (inactive)
HOP-92 NSCLC; 10 µM unless noted
  growth: 16.3% (inactive)
NCI-H522 lung; 10 µM unless noted
  growth: 39.2% (inactive)
A549/ATCC NSCLC; 10 µM unless noted
  growth: 96.4% (inactive)
786-0 renal; 10 µM unless noted
  growth: 81.9% (inactive)
COLO 205 colon; 10 µM unless noted
  growth: 111% (inactive)

## O=C1NC(=O)/C(=C/C=C/c2ccccc2)S1
NCI-H23 lung
  growth: 32.6% (inactive)
NCI-H226 lung; 10 µM unless noted
  growth: 75.8% (inactive)
NCI-H322M lung; 10 µM unless noted
  growth: 51.4% (inactive)
HOP-62 NSCLC; 10 µM unless noted
  growth: 22.5% (inactive)
NCI-H460 lung; 10 µM unless noted
  growth: 10.6% (inactive)
HOP-92 NSCLC; 10 µM unless noted
  growth: 45.2% (inactive)
NCI-H522 lung; 10 µM unless noted
  growth: 24.4% (inactive)
A549/ATCC NSCLC; 10 µM unless noted
  growth: 89.1% (inactive)
786-0 renal; 10 µM unless noted
  growth: 1.55% (active)
COLO 205 colon; 10 µM unless noted
  growth: 80.7% (inactive)

## CCCCCCCCCCCCCCNCc1ccccc1
NCI-H23 lung
  growth: 75.7% (inactive)
NCI-H226 lung; 10 µM unless noted
  growth: 60.1% (inactive)
NCI-H322M lung; 10 µM unless noted
  growth: 106% (inactive)
HOP-62 NSCLC; 10 µM unless noted
  growth: 94.1% (inactive)
NCI-H460 lung; 10 µM unless noted
  growth: 77.4% (inactive)
HOP-92 NSCLC; 10 µM unless noted
  growth: 48.8% (inactive)
NCI-H522 lung; 10 µM unless noted
  growth: 75.8% (inactive)
A549/ATCC NSCLC; 10 µM unless noted
  growth: 108% (inactive)
786-0 renal; 10 µM unless noted
  growth: 67.8% (inactive)
COLO 205 colon; 10 µM unless noted
  growth: -40.9% (active)

## Cc1ccnc(NC(c2ccccc2)c2ccc3cccnc3c2O)c1 (configuration not stated)
NCI-H23 lung
  growth: 47.8% (inactive)
NCI-H226 lung; 10 µM unless noted
  growth: 57.8% (inactive)
NCI-H322M lung; 10 µM unless noted
  growth: 38.4% (inactive)
HOP-62 NSCLC; 10 µM unless noted
  growth: 54.1% (inactive)
NCI-H460 lung; 10 µM unless noted
  growth: 5.96% (active)
HOP-92 NSCLC; 10 µM unless noted
  growth: 67.8% (inactive)
NCI-H522 lung; 10 µM unless noted
  growth: 7.12% (active)
A549/ATCC NSCLC; 10 µM unless noted
  growth: 39% (inactive)
786-0 renal; 10 µM unless noted
  growth: 34.1% (inactive)
COLO 205 colon; 10 µM unless noted
  growth: 36.8% (inactive)

## O=C1c2cccnc2-c2nccc3c2c1nc1cc(Br)ccc13
NCI-H23 lung
  growth: -78.4% (active) and -66.2% (active)
NCI-H226 lung; 10 µM unless noted
  growth: -43.8% (active) and -48.5% (active)
NCI-H322M lung; 10 µM unless noted
  growth: -99.2% (active) and -89.2% (active)
HOP-62 NSCLC; 10 µM unless noted
  growth: -68.6% (active) and -85.7% (active)
NCI-H460 lung; 10 µM unless noted
  growth: -52.9% (active) and -78.6% (active)
HOP-92 NSCLC; 10 µM unless noted
  growth: -17.1% (active) and -72.6% (active)
NCI-H522 lung; 10 µM unless noted
  growth: -60.8% (active) and -66% (active)
A549/ATCC NSCLC; 10 µM unless noted
  growth: -65.9% (active) and -81% (active)
786-0 renal; 10 µM unless noted
  growth: -86.6% (active) and -85.6% (active)
COLO 205 colon; 10 µM unless noted
  growth: -85.6% (active) and -85% (active)

## CN=C(N)N/N=C(\C)c1ccc2c(c1)Cc1cc(/C(C)=N/NC(N)=NC)ccc1-2
NCI-H226 lung; 10 µM unless noted
  growth: -61.2% (active)
NCI-H322M lung; 10 µM unless noted
  growth: -1.93% (active)
HOP-62 NSCLC; 10 µM unless noted
  growth: -82.7% (active)
NCI-H460 lung; 10 µM unless noted
  growth: -69.9% (active)
HOP-92 NSCLC; 10 µM unless noted
  growth: 13.5% (inactive)
NCI-H522 lung; 10 µM unless noted
  growth: -35% (active)
A549/ATCC NSCLC; 10 µM unless noted
  growth: -17.6% (active)
786-0 renal; 10 µM unless noted
  growth: -49.7% (active)
COLO 205 colon; 10 µM unless noted
  growth: -67.1% (active)

## COC(=O)C(CSC(c1ccccc1)(c1ccccc1)c1ccccc1)NC(=O)C(CC(N)=O)NC(=O)OCc1ccccc1 (stereo not drawn) (Cbz-Asn-Cys(Trt)-OMe; configuration not given here)
NCI-H23 lung
  growth: 65.4% (inactive)
NCI-H226 lung; 10 µM unless noted
  growth: 71.4% (inactive)
NCI-H322M lung; 10 µM unless noted
  growth: 30.8% (inactive)
HOP-62 NSCLC; 10 µM unless noted
  growth: 41.4% (inactive)
NCI-H460 lung; 10 µM unless noted
  growth: 31.2% (inactive)
HOP-92 NSCLC; 10 µM unless noted
  growth: 55.7% (inactive)
NCI-H522 lung; 10 µM unless noted
  growth: 51.5% (inactive)
A549/ATCC NSCLC; 10 µM unless noted
  growth: 41.4% (inactive)
786-0 renal; 10 µM unless noted
  growth: 30.7% (inactive)
COLO 205 colon; 10 µM unless noted
  growth: -50.8% (active)

## CCN(CC)CCOc1ccc(-c2nc3cc(Cl)ccc3s2)cc1
NCI-H23 lung
  growth: -53.6% (active)
NCI-H226 lung; 10 µM unless noted
  growth: 65.2% (inactive)
NCI-H322M lung; 10 µM unless noted
  growth: 28.3% (inactive)
HOP-62 NSCLC; 10 µM unless noted
  growth: -66.6% (active)
NCI-H460 lung; 10 µM unless noted
  growth: -64.6% (active)
HOP-92 NSCLC; 10 µM unless noted
  growth: 19.3% (inactive)
NCI-H522 lung; 10 µM unless noted
  growth: -39.5% (active)
A549/ATCC NSCLC; 10 µM unless noted
  growth: -1.04% (active)
786-0 renal; 10 µM unless noted
  growth: 29.5% (inactive)
COLO 205 colon; 10 µM unless noted
  growth: -73.9% (active)

## O=C(/C=C\c1ccccc1)N1c2ccccc2CC1c1c[nH]c2ccccc12 (configuration not stated)
NCI-H23 lung
  growth: 59.5% (inactive)
NCI-H226 lung; 10 µM unless noted
  growth: 67.3% (inactive)
NCI-H322M lung; 10 µM unless noted
  growth: 76.9% (inactive)
HOP-62 NSCLC; 10 µM unless noted
  growth: 57.1% (inactive)
NCI-H460 lung; 10 µM unless noted
  growth: 70.1% (inactive)
HOP-92 NSCLC; 10 µM unless noted
  growth: 47.5% (inactive)
NCI-H522 lung; 10 µM unless noted
  growth: 30.2% (inactive)
A549/ATCC NSCLC; 10 µM unless noted
  growth: 64.5% (inactive)
786-0 renal; 10 µM unless noted
  growth: 77.7% (inactive)
COLO 205 colon; 10 µM unless noted
  growth: 56.6% (inactive)

## O=C(O)c1c(Cl)c(Cl)c(Cl)c(Cl)c1-c1c2cc(I)c(=O)c(I)c-2oc2c(I)c(O)c(I)cc12
NCI-H226 lung; 10 µM
  growth: 113% (inactive) and 99.1% (inactive) and 94.4% (inactive)
NCI-H226 lung; 100 µM
  growth: 25.9% (inactive)
NCI-H322M lung; 10 µM
  growth: 108% (inactive) and 109% (inactive) and 78.1% (inactive)
NCI-H322M lung; 100 µM
  growth: 36.3% (inactive)
HOP-62 NSCLC; 10 µM
  growth: 108% (inactive) and 104% (inactive) and 125% (inactive)
HOP-62 NSCLC; 100 µM
  growth: -66.5% (active)
NCI-H460 lung; 10 µM
  growth: 102% (inactive) and 115% (inactive) and 98.1% (inactive)
NCI-H460 lung; 100 µM
  growth: 98.8% (inactive)
HOP-92 NSCLC; 10 µM
  growth: 125% (inactive) and 43.3% (inactive) and -9.83% (active)
HOP-92 NSCLC; 100 µM
  growth: -22.3% (active)
NCI-H522 lung; 10 µM
  growth: 107% (inactive) and 97.2% (inactive) and 57% (inactive)
NCI-H522 lung; 100 µM
  growth: -61% (active)
A549/ATCC NSCLC; 10 µM
  growth: 103% (inactive) and 106% (inactive) and 96.4% (inactive)
A549/ATCC NSCLC; 100 µM
  growth: 25.2% (inactive)
786-0 renal; 10 µM
  growth: 109% (inactive) and 115% (inactive) and 112% (inactive)
786-0 renal; 100 µM
  growth: 8.48% (active)
COLO 205 colon; 10 µM
  growth: 121% (inactive) and 108% (inactive) and 119% (inactive)
COLO 205 colon; 100 µM
  growth: -59.9% (active)

## O=C1c2ccccc2C(=O)N1c1ccccc1
NCI-H23 lung
  growth: 106% (inactive)
NCI-H226 lung; 10 µM unless noted
  growth: 101% (inactive)
NCI-H322M lung; 10 µM unless noted
  growth: 99.1% (inactive)
HOP-62 NSCLC; 10 µM unless noted
  growth: 96.9% (inactive)
NCI-H460 lung; 10 µM unless noted
  growth: 104% (inactive)
HOP-92 NSCLC; 10 µM unless noted
  growth: 104% (inactive)
NCI-H522 lung; 10 µM unless noted
  growth: 90.9% (inactive)
A549/ATCC NSCLC; 10 µM unless noted
  growth: 90.7% (inactive)
786-0 renal; 10 µM unless noted
  growth: 105% (inactive)
COLO 205 colon; 10 µM unless noted
  growth: 106% (inactive)

## COC(=O)c1nc(=S)[nH]c(C(=O)OC)c1C(=O)c1ccc2ccccc2c1
NCI-H23 lung
  growth: 97.9% (inactive)
NCI-H226 lung; 10 µM unless noted
  growth: 86.9% (inactive)
NCI-H322M lung; 10 µM unless noted
  growth: 97.7% (inactive)
HOP-62 NSCLC; 10 µM unless noted
  growth: 106% (inactive)
NCI-H460 lung; 10 µM unless noted
  growth: 111% (inactive)
HOP-92 NSCLC; 10 µM unless noted
  growth: 101% (inactive)
NCI-H522 lung; 10 µM unless noted
  growth: 102% (inactive)
A549/ATCC NSCLC; 10 µM unless noted
  growth: 120% (inactive)
786-0 renal; 10 µM unless noted
  growth: 114% (inactive)
COLO 205 colon; 10 µM unless noted
  growth: 96.8% (inactive)

## COc1ccc2nc3cc(Cl)ccc3c(NCCNc3c4ccc(Cl)cc4nc4ccc(OC)cc34)c2c1
NCI-H23 lung
  growth: -73% (active)
NCI-H226 lung; 10 µM unless noted
  growth: -54.7% (active)
NCI-H322M lung; 10 µM unless noted
  growth: -86.6% (active)
HOP-62 NSCLC; 10 µM unless noted
  growth: -80.4% (active)
NCI-H460 lung; 10 µM unless noted
  growth: -68.7% (active)
HOP-92 NSCLC; 10 µM unless noted
  growth: -72.7% (active)
NCI-H522 lung; 10 µM unless noted
  growth: -90.7% (active)
A549/ATCC NSCLC; 10 µM unless noted
  growth: -74.5% (active)
786-0 renal; 10 µM unless noted
  growth: -88% (active)
COLO 205 colon; 10 µM unless noted
  growth: -74.9% (active)
